This note sets out measurements from PubChem BioAssay AID624305 (National Center for Advancing Translational Sciences (NCATS), 2012).

Results filed as inconclusive are left out. Entries that show only a call come without a potency. Calls of active or inactive are those of the source. Calls come from the whole dose curve; as a rule, active = well fitted activation curve with a large enough effect; inconclusive = small, poorly fitted or top-dose-only effect; inactive = no such curve, though single readings can be large or run the other way.
Potency is the fitted concentration of half-maximal effect.

This assay can be described thus: qHTS assay for re-activators of p53 using a Luc reporter: Hit Validation. Note: nearly all actives have a fitted effect of over 75% in size. To be noted: p53-responsive luciferase reporter cells, luminescence, H1299 line expressing heat-sensitive Ala138Val p53; series mostly up to 46.1 µM. An outline of the steps: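 H1299 (p53-null) cells stably carrying p53-A138V and a BP100-luciferase reporter, 1000 cells/well, treated 24 h at 37 deg C. Compounds at several concentrations, 1:5 dilution; nocodazole control; luminescence read after 10 min with detection reagent.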
On to `COC(=O)c1nn(-c2ccc(-c3ccccc3)cc2)cc1O`, for which the Potency is 0.092 µM (active).
Then `CCCCc1ccc(NC(=S)Nc2ccc(Nc3ccc(OC)cc3)cc2)cc1`, with “inactive”; and `Cc1ccc(S(=O)(=O)NCC(=O)NCC(=O)N2CCC(C)CC2)cc1`, with “inactive”.
As to `O=C(NCC1CCCO1)c1ccc(NC(=O)c2cccc([N+](=O)[O-])c2)cc1` (stereo not drawn), the Potency entry was “inactive”.
Then `O=C(NCC(=O)N1CCN(c2ncccn2)CC1)c1ccc(F)cc1`, with “inactive”.
As for `N/C(=N\OC(=O)c1cc(Cl)ccc1Cl)c1ccccn1`, the Potency was 0.92 µM (active).
To `Clc1cccc(Cl)c1CSc1nnc2ccccn12` belongs “inactive”; to `Cc1c(/C(O)=C2/C(=O)C(=O)N(CCN3CCOCC3)C2c2cccs2)cnn1-c1ccccc1` (stereo not drawn), 8.2 µM (active).
Then `Cc1ccsc1/C=C(\C#N)C(=O)Nc1c(C)n(C)n(-c2ccccc2)c1=O`, with “inactive”.
With `CCc1nnc(NC(=O)/C=C/c2ccco2)s1`, the Potency is 20.6 µM (active).
Then `COc1ccc(N2CCN(CC(=O)Nc3ccc(C)cc3)CC2)cc1`, with “inactive”.
In the case of `Cc1cc(C(c2nnnn2Cc2ccccc2)N2CCOCC2)c(C)n1-c1ccc2c(c1)OCO2` (stereo not drawn), the Potency result was “inactive”.
To `Cc1ccc(-c2cc3nc(C)cc(NCc4ccco4)n3n2)cc1` belongs 7.31 µM (active); to `CC(C)c1ccc(OCC(=O)NC(C)c2ccccc2)cc1` (stereo not drawn), “inactive”; to `O=C(/C(=N/N=C/c1ccc(O)c(O)c1)c1ccccc1)c1ccccc1`, “inactive”.
For `O=C(COc1ccccc1Cl)Nc1ccc(Cl)cn1`, the Potency is 20.6 µM (active).
Then `CCCCn1c(SCC(=O)N2CCCC2=O)nc2cc(S(N)(=O)=O)ccc21`, with “inactive”; and `N=C1C(c2nc3ccccc3s2)=C(O)CN1Cc1ccccc1`, with 14.6 µM (active).
Then `Cc1cc(C)c2nc(NNC(=O)c3ccc(S(=O)(=O)N4CCCC(C)C4)cc3)sc2c1` (stereo not drawn), with “inactive”.
Consider `Fc1cccc2sc(Nc3nnc(-c4ccco4)o3)nc12`, for which the Potency is 11.6 µM (active).
Regarding `O=C(COC(=O)c1cc2ccccc2oc1=O)Nc1cccc(S(=O)(=O)N2CCCCCC2)c1`, the Potency result was “inactive”.
To `COc1nnc(-c2ccc(C)c(S(=O)(=O)N(C)C)c2)c2ccccc12` belongs “inactive”.
Consider `CCCN(C(=O)c1cccc(S(=O)(=O)N2CCCc3ccccc32)c1)C1CCS(=O)(=O)C1` (stereo not drawn), for which the Potency result was “inactive”.
Then `O=C(CN1C(=O)COc2ccccc21)Nc1ccc(F)cc1`, with “inactive”.
To `Cc1ccc(NC(=O)Nc2ccccc2)c(Br)c1` belongs 8.2 µM (active); to `O=C(CCCN1C(=O)/C(=C/c2ccco2)SC1=S)Nc1ccccc1`, “inactive”; to `CCOC(=O)c1c(C)[nH]c(C(=O)CSc2ccccc2)c1C`, 0.517 µM (active).
For `COCCn1c(C)cc(C(=O)COc2ccc(N(C)S(=O)(=O)c3ccc(C)cc3)cc2)c1C`, the Potency result is “inactive”.
To `CCc1nnc(NC(=O)CCC(=O)Nc2ccccc2)s1` belongs “inactive”.
Then `Cn1cc(Cl)c(C(=O)Nc2nc3ccccc3s2)n1`, with 0.231 µM (active).
Then `CSC1=NCCN1C(=O)c1ccc(Br)o1`, with “inactive”.
With `Cc1cc(NC(=O)c2ccc3nccnc3c2)ccc1Br`, the Potency is 4.11 µM (active).
Then `CN(Cc1ccccc1)c1ncnc2ccc(Br)cc12`, with “inactive”; and `CCOC(=O)C1=C(C)Nc2ncnn2C1c1c[nH]c2ccccc12` (stereo not drawn), with “inactive”; and `Cc1cccc(C)c1Nc1c(-c2ccccn2)nc2ccccn12`, with “inactive”.
To `Cc1ccc2c(c1)CCCN2C(=O)Nc1ccc2c(c1)OCO2` belongs “inactive”; to `CC(/C=N/Nc1nc2ccccc2[nH]1)=C\c1ccccc1`, 0.651 µM (active); to `Cc1cc(N2CCCCC2)n2ncc(-c3ccc(Cl)cc3)c2n1`, 0.82 µM (active).
